Here are results for 38 compounds from PubChem BioAssay (NCI).

The structures appear in SMILES notation. Compounds without any hit were thinned out: in the full panel of roughly 83,000, 20% have a hit.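 Growth was measured after 48 h exposure to one concentration of compound in 96-well plates. Values under 10 count as active.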 Active and inactive are the calls of the source.

One test relates to MCF7 breast. The experiment in a line: NCI-60 one-dose screen, 48 h (100 = growth as untreated, 0 = no growth, -100 = all killed). Conditions: 10 µM unless noted.
Consider `COc1ccccc1CNCCCCCCCCCCCCN1C(=O)c2ccc3c4c(ccc(c24)C1=O)C(=O)N(CCCCCCCCCCCCNCc1ccccc1OC)C3=O`, for which the growth is 26.7% (inactive).
The same measure, in the same setting: under `Cc1nn(CC(=O)O)c2c1C(=O)CC(C)(C)C2` stands 102% (inactive); under `CCCCCCCCCCCCCCn1c2ccccc2c2c3c(c4c5cc(OC)ccc5oc4c21)C(=O)NC3=O`, 102% (inactive).
As to `COc1cccc(C2C3=C(COC3=O)N(CCO)c3cc4c(cc32)OCO4)c1` (stereo unspecified), the growth was 14.6% (inactive).
For `CCCCCCCCCCCCCCNc1nc(CO)ncc1-c1ccc(C(F)(F)F)cc1`, the growth is 96.2% (inactive).
`CN1CCc2cccc3c2C1Cc1ccc(O)c(O)c1-3` (stereo unspecified): the growth was 81.6% (inactive).
In the case of `O=C1NC(=S)S/C1=C\c1cccc([N+](=O)[O-])c1`, the growth was 87.8% (inactive).
The same measure, in the same setting: as for `CN(C)C(=S)SCN1C(=O)c2ccc([N+](=O)[O-])cc2S1(=O)=O`, the figure is 97.4% (inactive); as for `O=C(Nc1ccc(Cl)c(Cl)c1)OCn1ncc2ccc([N+](=O)[O-])cc21`, 85.9% (inactive); as for `CC(C)(C)[Si](C)(C)OC1[C@@H](CNC(=O)NC(=O)CCl)O[C@@H](n2cnc3c(N)ncnc32)[C@H]1O[Si](C)(C)C(C)(C)C` (stereo partly specified), -75.5% (active).
The same measure, in the same setting: under `COC(=O)c1c2c(c(C)[n+]([O-])c1C)C(=O)C=C(NCc1ccc(F)cc1)C2=O` stands -60.6% (active); under `CCCN(CCC)c1ccc(/C=C/c2ccc3cc(OCC)ccc3n2)cc1`, 84.9% (inactive); under `CCOC(=O)c1c(Cl)c2c(n1Cc1cc(OC)cc(OC)c1)-c1oncc1CCC2`, 10.7% (inactive).
Consider `O=c1[nH]c(=S)[nH]c(=O)n1Cc1cccc2ccccc12`, for which the growth was 80.9% (inactive).
Take `CC1=CN2C(=NC3=C(CCCC/C3=C\c3ccccc3)C2c2ccccc2)S1` (stereo unspecified): the growth is 94.6% (inactive).
Regarding `COc1cc(CNCCN2C(=O)c3ccc4c5c(ccc(c35)C2=O)C(=O)N(CCNCc2cc(OC)c(OC)c(OC)c2)C4=O)cc(OC)c1OC`, the growth was -59.4% (active).
Still for that read-out and setting: under `COc1ccc(-c2nc3sc(C)nn3c2-c2nc3cc(C)c(C)cc3[nH]2)cc1` stands 88.6% (inactive); under `Cc1nc2cc(Nc3nc(NCCN)nc(Nc4ccc(F)cc4)n3)ccc2n1Cc1ccccc1`, 68.8% (inactive); under `Cc1ccc2c(N/N=C\c3ccco3)cc(C)nc2n1`, 71.8% (inactive).
Regarding `CCCC1=NNC(=O)C1`, the growth is 96.3% (inactive).
Same read-out and setting: under `O=C(NCc1ccc(F)cc1)C1CN(c2ccc(Cl)cc2)N(c2ccc(Cl)cc2)C1=O` (stereo unspecified) stands 29.6% (inactive); under `CC1SC(c2ccc(Cl)cc2)N(CCc2cccs2)C1=O` (stereo unspecified), 2.74% (active).
On the same count and under the same terms, under `COc1cccc2c(=O)c3c(sc12)c(NCCN(C)C)nc1ccccc13` stands 0.0828% (active); under `NC(=O)c1cccc(-n2ccc3cc(NC(=O)Nc4ccc(Cl)c(Cl)c4)ccc32)n1`, 57.7% (inactive).
As for `Cc1ccc(S(=O)(=O)N2C/C(=C\c3cc(F)cc(F)c3)C(=O)/C(=C/c3cc(F)cc(F)c3)C2)cc1`, the growth is -75.4% (active).
Same read-out and setting: as for `Cn1c(=O)c(S(=O)(=O)c2ccccc2)cc2ccc3c(cnn3-c3ccc(Cl)cc3)c21`, the figure is 99.8% (inactive); as for `CSc1ccc(OC(C)=O)cc1C`, 100% (inactive).
Still for that read-out and setting: under `O=c1onc(-c2ccccc2)c2ccccc12` stands 102% (inactive); under `Nc1cc(Br)c(-c2nnc(CCC(=O)c3nc4ccccc4[nH]3)o2)c(Br)c1`, 18.9% (inactive).
On the same count and under the same terms, under `O=C1CC2c3cc(-c4cc5ccccc5o4)ccc3CCN2C(=O)N1c1ccccc1` (stereo unspecified) stands 88.6% (inactive); under `COc1cccc(-c2ccc3c(c2)C2CCN(Cc4ccccc4)C3C2)c1` (stereo unspecified), 60.1% (inactive); under `CCCCCCCCCCCCSC1=CC(=O)C=CC1=O`, 68.9% (inactive).
Take `COc1cc(/C=C/C(=O)C2=C(/C=C/c3ccc(O)c(OC)c3)NC(=O)NC2c2ccc(O)c(OC)c2)ccc1O` (stereo unspecified): the growth is 82.1% (inactive).
For `CCOC(=O)c1c(Cl)c2c(n1Cc1ccc(OC)cc1)-c1oncc1CCC2`, the growth is 82.3% (inactive).
Same read-out and setting: under `Cc1nc2cc(Nc3nc(N4CCCCC4)nc(N4CCOCC4)n3)ccc2n1Cc1ccccc1` stands 65.5% (inactive).
With `COc1ccc(C2CC(c3cc(OC)c(OC)c(OC)c3)=NN2c2ccc(S(N)(=O)=O)cc2)cc1` (stereo unspecified), the growth was 57% (inactive).
`Brc1ccccc1Nc1ccc2nnc(-c3ccncc3)n2n1`: the growth was 84.9% (inactive).
As for `Brc1ccc(SCN(CSc2ccc(Br)cc2)Cc2ccccc2)cc1`, the growth is 66.2% (inactive).

The next test has as its system HCT-116 colon. The description is as above. Conditions: 10 µM unless noted.
`COc1ccccc1CNCCCCCCCCCCCCN1C(=O)c2ccc3c4c(ccc(c24)C1=O)C(=O)N(CCCCCCCCCCCCNCc1ccccc1OC)C3=O`: the growth is -43% (active).
In the case of `Cc1nn(CC(=O)O)c2c1C(=O)CC(C)(C)C2`, the growth was 92.3% (inactive).
Regarding `CCCCCCCCCCCCCCn1c2ccccc2c2c3c(c4c5cc(OC)ccc5oc4c21)C(=O)NC3=O`, the growth was 105% (inactive).
With `COc1cccc(C2C3=C(COC3=O)N(CCO)c3cc4c(cc32)OCO4)c1` (stereo unspecified), the growth is 8.72% (active).
Take `CCCCCCCCCCCCCCNc1nc(CO)ncc1-c1ccc(C(F)(F)F)cc1`: the growth is 94.1% (inactive).
Still for that read-out and setting: as for `CN1CCc2cccc3c2C1Cc1ccc(O)c(O)c1-3` (stereo unspecified), the figure is 77% (inactive); as for `O=C1NC(=S)S/C1=C\c1cccc([N+](=O)[O-])c1`, 93.2% (inactive).
With `CN(C)C(=S)SCN1C(=O)c2ccc([N+](=O)[O-])cc2S1(=O)=O`, the growth was 95.7% (inactive).
Consider `O=C(Nc1ccc(Cl)c(Cl)c1)OCn1ncc2ccc([N+](=O)[O-])cc21`, for which the growth was 80.7% (inactive).
The same measure, in the same setting: under `CC(C)(C)[Si](C)(C)OC1[C@@H](CNC(=O)NC(=O)CCl)O[C@@H](n2cnc3c(N)ncnc32)[C@H]1O[Si](C)(C)C(C)(C)C` (stereo partly specified) stands -87.7% (active); under `COC(=O)c1c2c(c(C)[n+]([O-])c1C)C(=O)C=C(NCc1ccc(F)cc1)C2=O`, 0.358% (active).
Same read-out and setting: under `CCCN(CCC)c1ccc(/C=C/c2ccc3cc(OCC)ccc3n2)cc1` stands 70.4% (inactive); under `CCOC(=O)c1c(Cl)c2c(n1Cc1cc(OC)cc(OC)c1)-c1oncc1CCC2`, 23.9% (inactive); under `O=c1[nH]c(=S)[nH]c(=O)n1Cc1cccc2ccccc12`, 102% (inactive).
Consider `CC1=CN2C(=NC3=C(CCCC/C3=C\c3ccccc3)C2c2ccccc2)S1` (stereo unspecified), for which the growth is 97.6% (inactive).
Take `COc1cc(CNCCN2C(=O)c3ccc4c5c(ccc(c35)C2=O)C(=O)N(CCNCc2cc(OC)c(OC)c(OC)c2)C4=O)cc(OC)c1OC`: the growth was -99.7% (active).
Same read-out and setting: as for `COc1ccc(-c2nc3sc(C)nn3c2-c2nc3cc(C)c(C)cc3[nH]2)cc1`, the figure is 97.5% (inactive).
Still for that read-out and setting: as for `Cc1nc2cc(Nc3nc(NCCN)nc(Nc4ccc(F)cc4)n3)ccc2n1Cc1ccccc1`, the figure is 60.3% (inactive); as for `Cc1ccc2c(N/N=C\c3ccco3)cc(C)nc2n1`, 21.5% (inactive).
Turning to `CCCC1=NNC(=O)C1`, the growth was 98.5% (inactive).
With `O=C(NCc1ccc(F)cc1)C1CN(c2ccc(Cl)cc2)N(c2ccc(Cl)cc2)C1=O` (stereo unspecified), the growth is 48.8% (inactive).
As to `CC1SC(c2ccc(Cl)cc2)N(CCc2cccs2)C1=O` (stereo unspecified), the growth is -5.82% (active).
As to `COc1cccc2c(=O)c3c(sc12)c(NCCN(C)C)nc1ccccc13`, the growth is 11% (inactive).
Same read-out and setting: as for `NC(=O)c1cccc(-n2ccc3cc(NC(=O)Nc4ccc(Cl)c(Cl)c4)ccc32)n1`, the figure is 71.9% (inactive).
Still for that read-out and setting: as for `Cc1ccc(S(=O)(=O)N2C/C(=C\c3cc(F)cc(F)c3)C(=O)/C(=C/c3cc(F)cc(F)c3)C2)cc1`, the figure is -93.9% (active); as for `Cn1c(=O)c(S(=O)(=O)c2ccccc2)cc2ccc3c(cnn3-c3ccc(Cl)cc3)c21`, 63.5% (inactive); as for `CSc1ccc(OC(C)=O)cc1C`, 101% (inactive).
For `O=c1onc(-c2ccccc2)c2ccccc12`, the growth was 113% (inactive).
On the same count and under the same terms, under `Nc1cc(Br)c(-c2nnc(CCC(=O)c3nc4ccccc4[nH]3)o2)c(Br)c1` stands 53.3% (inactive).
With `O=C1CC2c3cc(-c4cc5ccccc5o4)ccc3CCN2C(=O)N1c1ccccc1` (stereo unspecified), the growth is 75.3% (inactive).
Still for that read-out and setting: as for `COc1cccc(-c2ccc3c(c2)C2CCN(Cc4ccccc4)C3C2)c1` (stereo unspecified), the figure is 58.4% (inactive); as for `CCCCCCCCCCCCSC1=CC(=O)C=CC1=O`, 78.3% (inactive).
Turning to `COc1cc(/C=C/C(=O)C2=C(/C=C/c3ccc(O)c(OC)c3)NC(=O)NC2c2ccc(O)c(OC)c2)ccc1O` (stereo unspecified), the growth was 73.3% (inactive).
Same read-out and setting: as for `CCOC(=O)c1c(Cl)c2c(n1Cc1ccc(OC)cc1)-c1oncc1CCC2`, the figure is 62.3% (inactive); as for `Cc1nc2cc(Nc3nc(N4CCCCC4)nc(N4CCOCC4)n3)ccc2n1Cc1ccccc1`, -49.9% (active); as for `COc1ccc(C2CC(c3cc(OC)c(OC)c(OC)c3)=NN2c2ccc(S(N)(=O)=O)cc2)cc1` (stereo unspecified), 48.2% (inactive).
Same read-out and setting: under `Brc1ccccc1Nc1ccc2nnc(-c3ccncc3)n2n1` stands 94.9% (inactive).
In the case of `Brc1ccc(SCN(CSc2ccc(Br)cc2)Cc2ccccc2)cc1`, the growth was 57.8% (inactive).
